A selection: hits, their analogues and other compounds. The true share with any hit is near 7.9%.
SW480 rereplic = inducers of DNA re-replication in SW480 colon cancer cells; SW480 DNA re-replication, Hoechst DNA content imaging, 48 h; Potency, µM (series often up to 46.1 µM), inactives show at the top dose re-replication activation, usual class: activators; hit rate 1.8% among 340,000; AID 624297; further: % of control where 0% means no effect; nearly all actives have a fitted effect of over 55% in size
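DNA re-replication was detected as more nuclei of elevated Hoechst intensity after 48 hr exposure to compound (23 nL pinned per well of 250 cells).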
HT1080-NT tox = kills 2HG-producing HT-1080-NT fibrosarcoma cells. hit rate 1.6% among 360,000. Potency, µM (titrated, usually from 46.1 µM), for inactives: top-dose activity, negative = less viability, actives largely listed as cytotoxic. HT-1080-NT fibrosarcoma viability, CellTiter-Glo ATP luminescence, 48 h;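 further: NT is the 2HG producing partner of a matched IDH1 knockdown line; 0% = DMSO-treated cells and -100% = media-only wells without cells; nearly all actives have a fitted effect of over 55% in size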
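Toxicity toward the 2HG-producing NT line was scored as %Activity, normalised to DMSO and no-cell wells, from CellTiter-Glo luminescence after 48 hours' treatment.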
KB-V1 cytotox = kills drug-selected multidrug resistant KB-V1 cells; KB-V1 MDR cells viability, CellTiter-Glo, 72 h; hit rate 3.4% among 400,000; Potency, µM (top dose mostly 46.1 µM), actives largely listed as cytotoxic; further: on the % scale 0 is the no-effect control and ±100 the full control effect; nearly all actives have a fitted effect of over 60% in size
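Following 72 h at 37 degrees C with compound, KB-V1 cell viability was read by CellTiter-Glo luminescence, medium being phenol-red-free DMEM plus 10% FBS; concentration-response parameters came from normalized, curve-fitted qHTS data.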
HT1080 IDH1KD tx = kills HT-1080 cells with IDH1 knockdown; HT-1080 IDH1 knockdown viability, ATP luminescence, 48 h; Potency, µM (doses to about 46.1 µM), inactives show at the top dose activity, negative = toxicity, most hits filed as cytotoxic; hit rate 2% among 360,000; AID 686971;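 further: 0% = DMSO wells and -100% = cell-free medium wells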
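IDH1KD HT-1080 cells, 750/well, RPMI + 5% FBS; compound pinned after 2 h settling; 48 h, 37 °C; CellTiter-Glo luminescence; % activity normalised to DMSO and no-cell wells; curves fitted, classed by r2 and efficacy.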
MCF10A rerep = DNA re-replication induction in MCF 10a cells; MCF 10A DNA re-replication, Hoechst nuclear intensity, 48 h; Potency, µM (series often up to 46.1 µM), for the others: at the highest dose activity, positive = re-replication, most hits filed as activators; hit rate 2.9% among 350,000; further: % of control where 0% means no effect; nearly all actives have a fitted effect of over 50% in size
KB-3-1 cytotox = KB-3-1 parental cell cytotoxicity. KB-3-1 viability, CellTiter-Glo ATP luminescence, 72 h. Potency, µM (doses to about 46.1 µM), usual class: cytotoxic. hit rate 1.4% among 400,000; further: on the % scale 0 is the no-effect control and ±100 the full control effect; nearly all actives have a fitted effect of over 60% in size
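Viability of parental KB-3-1 cells, measured by CellTiter-Glo luminescence, followed a 72 h incubation at 37 °C with pinned compounds in phenol-red-free DMEM containing 10% FBS.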
An asterisk follows results filed as active; i = inactive; u = inconclusive; x = no result given; [ ] = remark or other dose. The call rests on the fitted dose curve; in most records, active means well fitted curve in the direction sought with a large enough effect; inconclusive means small, poorly fitted or top-dose-only effect, or another doubt; inactive means no such curve, though single readings can be large; an effect the other way counts as inactive or inconclusive. Potency means the concentration at half of the fitted maximal effect.

SMILES	SW480 rereplic	HT1080-NT tox	KB-V1 cytotox	HT1080 IDH1KD tx	MCF10A rerep	KB-3-1 cytotox
C=CCn1c(=N)n(CC(O)COc2ccccc2OC)c2ccccc21 (stereo not given)	16.2%	-22.9%	i	-19.3%	12.0%	i
CCc1ccc(NC(=O)C(=O)NCCN2CCN(Cc3ccc([N+](=O)[O-])cc3)CC2)cc1	2.4%	-2.4%	i	0.8%	u	i
COc1ccc(CNC(=O)Nc2nc(C(N)Cc3ccc(Cl)cc3)cs2)cc1 (stereo not given)	x	u	u	16.4µM*	x	u
CC(=O)C1=C(O)C(=O)N(Cc2cccnc2)C1c1ccc(C(C)C)cc1 (stereo not given)	-13.7%	11.8%	i	0.0%	-13.1%	i
CN(Cc1ccccc1N1CCCC1)C(=O)c1cc2ccccc2o1	8.2%	-6.0%	i	-6.1%	u	i
Cc1cccc(-c2noc(CNC(=O)c3ccoc3C)n2)c1	27.0%	-1.6%	i	-6.0%	20.6µM*	i
Cc1cnc(=O)[nH]c1SCC(=O)c1ccc(F)cc1	73.5%	-28.1%	i	-14.2%	18.4µM*	i
COc1ccccc1NC(=O)CSc1nc(C)c2c(c1C#N)CCCC2	6.4%	1.9%	7.31µM*	1.9%	6.8%	i
c1cncc(CNc2ncnc3ccc(-c4ccoc4)cc23)c1	1.9%	x	i	x	3.9%	i
COc1ccc(NC(=O)CSc2nc3ccccc3nc2N2CCCC2)cc1Cl	9.5%	5.3%	i	1.7%	23.1µM*	i
CCCn1c(=O)c(C(=O)Nc2cccc(C)n2)c(O)c2ccccc21	-0.8%	2.2%	u	-1.8%	12.5%	i
O=C(Nc1ccc2c(c1)OCCO2)c1cnc2ccccn2c1=O	3.9%	9.6%	i	11.3%	-2.3%	i
O=C(NCC1CCCO1)c1cc2cc(F)ccc2[nH]1 (stereo not given)	-14.7%	-0.3%	i	5.8%	7.6%	i
CCC(=O)NC(c1ccco1)c1cc(Cl)c2cccnc2c1O (stereo not given)	2.59µM*	u	u	3.66µM*	u	u
C/C=C/c1ccc(OCC(O)CNCCc2ccc(OC)cc2)c(OC)c1 (stereo not given)	u	-11.9%	i	-16.5%	20.4%	i
CCc1ccc(CN2CCN(C(=O)c3cccc(OC)c3OC)CC2)cc1	1.0%[9.22 µM]	-11.5%	u	14.1µM*	-7.4%	i
CCn1c(=O)c(C(=O)NNC(=O)c2cccc(Cl)c2)c(O)c2ccccc21	u	13µM*	u	u	23.1µM*	i
COc1ccc(-c2nc3c4ccccc4ccn3c2CN2CCOCC2)cc1OC	-15.8%	-14.4%	16.4µM*	5.6%	u	i
O=C(c1cc([N+](=O)[O-])ccc1Cl)N1c2ccccc2Sc2ccccc21	u	-15.1%	i	-24.1%	18.4µM*	i
COC(=O)c1c(-c2ccccc2)csc1NC(=O)c1c(-c2ccccc2)noc1C	u	-4.2%	5.8µM*	u	u	i
CCC(C)(c1ccc(C(=O)OC)s1)c1ccc(C(=O)OC)s1	-0.4%	0.3%	u	0.8%	u	i
CCC(CC)c1nnc(NC(=O)CS(=O)(=O)Cc2ccccc2)s1	0.9%	0.2%	i	6.2%	2.4%	i
N#C/C(=C\c1ccc([N+](=O)[O-])o1)c1nc2ccccc2[nH]1	u	5.8µM*	i	5.8µM*	3.66µM*	13µM*
CCOc1ccc(C(=O)c2cn(CC(=O)Nc3ccc(Cl)cc3)c3cc4c(cc3c2=O)OCO4)cc1	x	x	i	x	x	u
CCOc1cccc(CN2CCC(n3nccc3NC(=O)C3CCCC3)CC2)c1	0.9%	-3.2%	16.4µM*	-1.4%	3.0%	i
SMILES	SW480 rereplic	HT1080-NT tox	KB-V1 cytotox	HT1080 IDH1KD tx	MCF10A rerep	KB-3-1 cytotox
CCCCc1ccc(NC(=O)C(=O)NCCN2CCN(Cc3ccc([N+](=O)[O-])cc3)CC2)cc1	9.5%	-0.4%	u	-0.9%	3.26µM*	i
CC(=O)Nc1sc2c(c1CN1CCN(C)CC1)CCCC2	1.5%	12.6%	i	13.1%	2.6%	i
O=C(COc1ccc(S(=O)(=O)NC2CCCC2)cc1)N1CCCCCC1	-4.2%	5.5%	i	-1.2%	12.1%	i
Cc1ccc(N(CCC#N)C(=O)CCl)cc1C	7.31µM*	9.2µM*	u	13µM*	23.1µM*	u
CC(Sc1nc2ccccc2c(=O)n1C)C(=O)Nc1ccc2c(c1)OCCO2 (stereo not given)	u	u	i	-3.9%	u	u
Cc1ccc(NC(=O)CN2C(=O)C3(SCC(=O)N3c3cccc(Cl)c3)c3ccccc32)cc1C (stereo not given)	x	x	10.3µM*	x	x	i
CCc1cccc(NC(=O)Cn2c(=O)n(CC3CCC(C(=O)NCCc4ccccc4)CC3)c(=O)c3ccccc32)c1 (stereo not given)	x	x	i	x	x	14.6µM*
COc1ccc(C=C(C(C)=O)C(=O)c2ccccc2)cc1	x	23.1µM*	i	23.1µM*	x	i
CC(C)(C)C(=O)Cn1c(=N)n(Cc2ccccc2)c2ccccc21	u	u	u	u	17.8µM*	u
CCOC(=O)CSc1nc2c(sc3ccccc32)c(=O)n1CCCN1CCOCC1	-9.2%	-2.4%	14.6µM*	-4.8%	4.8%	i
CNc1ccc([N+](=O)[O-])cc1	-15.8%	16.0%	i	0.1%	-11.6%	i
CC(CN(C)C)CN1c2ccccc2Sc2ccccc21 (stereo not given)	-20.0%	16.4µM*	18.4µM*	u	-9.2%	i
C=CCN=c1scc(-c2ccc3c(c2)NC(=O)CO3)n1/N=C(\C)c1ccccn1	-6.5%	u	u	u	u	5.17µM*
CCOC(=O)c1c(CSc2nc(C)cc(C)c2C#N)n(C)c2cc(Br)c(OC(C)=O)cc12	1.1%	u	u	5.2%	5.3%	u
CCN(CC)CCNC(=O)c1ccc(N2CCCCC2)c(NS(=O)(=O)c2ccc(C)cc2)c1	25.9µM*	u	u	u	5.5%	u
Cc1ccccc1CSc1nnc(-c2cccs2)n1Cc1ccco1	-0.7%	-0.4%	5.8µM*	-0.5%	u	i
N#CCC(=O)N/N=C/c1c2ccccc2cc2ccccc12	u	-11.1%	i	-14.3%	18.4µM*	i

Compound activity: PubChem BioAssay, National Center for Advancing Translational Sciences (NCATS)
